Sampled rows, rich in hits. Any-hit rate of the full collection: about 10%.
RORg inh – inhibitors of mouse ROR gamma transcriptional activity; P51450; Drosophila S2 Gal4-RORgamma UAS-luciferase reporter, 20 h; Potency, µM (highest dose often 53.6 µM), inactives show top-dose activity change, negative = inhibition, actives largely listed as inhibitors; hit rate 5.4% among 310,000; further: on the % scale 0 is the no-effect control and ±100 the full control effect; nearly all actives have a fitted effect of over 60% in size
Target sequence (P51450 whole entry, looked up, the tested form may be a part): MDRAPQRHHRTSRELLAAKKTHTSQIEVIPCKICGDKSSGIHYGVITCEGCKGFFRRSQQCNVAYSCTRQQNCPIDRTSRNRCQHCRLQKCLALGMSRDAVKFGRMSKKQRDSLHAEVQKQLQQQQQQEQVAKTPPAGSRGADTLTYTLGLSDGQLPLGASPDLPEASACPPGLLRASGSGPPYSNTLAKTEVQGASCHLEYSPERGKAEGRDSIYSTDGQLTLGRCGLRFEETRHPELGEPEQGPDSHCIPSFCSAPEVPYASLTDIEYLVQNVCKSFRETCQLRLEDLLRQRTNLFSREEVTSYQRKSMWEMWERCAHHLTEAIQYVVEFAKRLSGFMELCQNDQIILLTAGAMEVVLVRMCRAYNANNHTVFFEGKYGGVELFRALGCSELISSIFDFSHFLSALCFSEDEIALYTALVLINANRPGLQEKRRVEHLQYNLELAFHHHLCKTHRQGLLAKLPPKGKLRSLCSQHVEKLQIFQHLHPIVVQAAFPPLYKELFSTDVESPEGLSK
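In this cell-based reporter format, copper sulfate (700 uM final) drives Gal4–ROR gamma fusion expression from a metallothionein promoter in Drosophila Schneider cells; compounds preincubated 1 hr, reporter read after 20 hr at ambient temperature.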
KB-V1 MDR tox – kills drug-selected multidrug resistant KB-V1 cells; AID 1347076; hit rate 3.4% among 400,000; Potency, µM (highest dose often 46.1 µM), hits mostly cytotoxic; KB-V1 MDR cells viability, CellTiter-Glo, 72 h; further: on the % scale 0 is the no-effect control and ±100 the full control effect; nearly all actives have a fitted effect of over 60% in size
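Drug-selected KB-V1 cells, grown in DMEM lacking phenol red with 10% FBS, receive compound titrations; after three days at 37 degrees C, surviving cell ATP is quantified by CellTiter-Glo luminescence and responses normalized and curve-fitted.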
VP16 counter – Gal4-VP16 reporter inhibition counter-screen; Drosophila S2 Gal4-VP16 UAS-luciferase, luminescence, 20 h; Potency, µM (top dose mostly 53.6 µM), without a hit: at the top dose activity, negative = inhibition, most hits filed as inhibitors; hit rate 3.5% among 310,000; AID 2546;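 further: Gal4-VP16 expression switched on by copper sulfate through the metallothionein promoter; on the % scale 0 is the no-effect control and ±100 the full control effect; nearly all actives have a fitted effect of over 50% in size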
MCF10A rerep – induces DNA re-replication in MCF 10a normal breast cells; hit rate 2.9% among 350,000; AID 624296; MCF 10A DNA re-replication, Hoechst nuclear intensity, 48 h; Potency, µM (series often up to 46.1 µM), inactives show at the top dose activity, positive = re-replication, most hits filed as activators; further: % of control where 0% means no effect; nearly all actives have a fitted effect of over 50% in size
SW480 rereplic – inducers of DNA re-replication in SW480 colon cancer cells | Potency, µM (highest dose often 46.1 µM), for the others: at the top dose re-replication activation, actives largely listed as activators | SW480 DNA re-replication, Hoechst DNA content imaging, 48 h | hit rate 1.8% among 340,000; further: % of control where 0% means no effect; nearly all actives have a fitted effect of over 55% in size
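Readout is total intensity of Hoechst-stained nuclei, excited at 405 nm and collected at 500-530 nm. Compound treatment lasted 48 hr at 37 C in 5% CO2 before staining.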
KB-3-1 tox – kills parental KB-3-1 adenocarcinoma cells; Potency, µM (doses to about 46.1 µM), actives largely listed as cytotoxic; hit rate 1.4% among 400,000; KB-3-1 viability, CellTiter-Glo ATP luminescence, 72 h; further: on the % scale 0 is the no-effect control and ±100 the full control effect; nearly all actives have a fitted effect of over 60% in size
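Viability of parental KB-3-1 cells, measured by CellTiter-Glo luminescence, followed a 72 h incubation at 37 °C with pinned compounds in phenol-red-free DMEM containing 10% FBS.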
* hit, by the source's call; i = inactive; ? = inconclusive; . = no result given; [ ] = dose if it differs, or a comment. The call rests on the fitted dose curve; in most records, active means well fitted curve in the direction sought with a large enough effect; inconclusive means small, poorly fitted or top-dose-only effect, or another doubt; inactive means no such curve, though single readings can be large; an effect the other way counts as inactive or inconclusive. Potency means the concentration at half of the fitted maximal effect.

SMILES	RORg inh	KB-V1 MDR tox	VP16 counter	MCF10A rerep	SW480 rereplic	KB-3-1 tox
CCOC(=O)c1sc(NC(=O)c2nc3nc(C)cc(C(F)F)n3n2)c(C(=O)OC(C)C)c1C	.	i	.	.	.	i
CCOC(=O)c1ccc(N(CCC2CO2)S(=O)(=O)c2ccc(C)cc2)cc1 (configuration not stated)	.	21µM*	.	-1%	0%	i
Cc1ccc(C(=O)Nc2nnc(C)s2)cc1	10µM*	i	-18%	-13%	?	i
O=C(NCc1cc(Cl)cc(Cl)c1)c1ccc2nc([C@@H]3O[C@H](CO)[C@@H](O)[C@H]3O)[nH]c2c1	.	i	.	.	.	i
CC(=O)OC[C@@H]1O[C@H](C/C=N\O[C@@H](C)CN2CCCCc3nc(C)c(C)cc32)C=C[C@@H]1OC(C)=O	14%[10 µM]	.	-9%[10 µM]	.	.	.
N#Cc1ccsc1NC(=O)COC(=O)CCCSc1nc2ccccc2s1	?	i	5µM*	5%	-3%	i
CC(=O)Nc1cccc(OC2=NS(=O)(=O)c3ccccc32)c1	.	i	.	.	.	i
CCOc1ccc(C(=O)NC(=S)Nc2cccc(S(=O)(=O)NC3=NCCC3)c2)cc1	?	7.3µM*	18%	2.6µM*	?	2.3µM*
COc1ccc(N/N=C(\C#N)C(=N)N2CCCCC2)cc1	-11%	i	-16%	1%	-14%	i
N#Cc1c(N2CCCC2)nsc1-c1ccccc1	1%	i	?	9%	2%	i
CCOC(=O)c1c(C)oc2nc(C)nc(NCCc3ccc(SC)cc3)c12	.	i	.	.	.	i
COc1ccc(-c2nnn3c2nc(NCCc2ccc(OC)c(OC)c2)c2ccccc23)cc1	.	i	.	.	.	i
O=c1cc(-c2ccccc2)oc2ccc(Cl)cc12	.	21µM*	.	-1%	0%	i
Cc1ccc(N2CCN(C(=O)C3CCN(S(=O)(=O)c4ccc5c(c4)oc(=O)n5C)CC3)CC2C)cc1 (configuration not stated)	.	?	.	.	.	i
COc1ccccc1NC(=O)CC(=O)c1cccc([N+](=O)[O-])c1	15%	i	-6%	16%	-4%	i
CCc1ccc(NC(=O)C(=O)NCCc2sc(-c3ccc(C)cc3)nc2C)cc1	.	i	.	.	.	i
Cc1nn(-c2ccccc2)c(C)c1NC(=O)COc1ccc(Br)cc1Cl	?	?	-11%	?	-5%	15µM*
Cc1ccc(-c2cnc(SCC(=O)N3CCCc4ccccc43)n2C)cc1	11µM*	i	-13%	-4%	-5%	i
N#Cc1cc2cc3c(cc2nc1N1CCCCC1)OCCO3	18%	i	-1%	?	?	i
CCN(CC(=O)Nc1ccc(C(=O)Nc2ccc(OC)cc2)cc1)Cc1nc2ccccc2c(=O)[nH]1	3.2µM*	i	?	-3%	-19%	i
CCc1ccc(Nc2nc3ccccc3nc2NS(=O)(=O)c2ccccc2)cc1	.	18µM*	.	.	.	?
C/C(CC(=O)Nc1cc(C)ccn1)=N\NC(=O)c1cccc(C)c1	11µM*	i	-29%	-13%	-7%	?
CC(C)(C)NC(=O)/C(=C/c1ccco1)c1ccccc1	22%	i	0%	0%	-1%	i
Cc1ccc(S(=O)(=O)N2CCC[C@H]2C(=O)NC2CCCCC2)cc1	.	i	.	11%	0%	?
Cc1ccccc1-c1ncc(CN2CCN(C3CCCC3)C(CCO)C2)cn1 (configuration not stated)	1%	i	4%	4%	-10%	i
SMILES	RORg inh	KB-V1 MDR tox	VP16 counter	MCF10A rerep	SW480 rereplic	KB-3-1 tox
COc1cccc(/C=N/NC(=O)c2nnn(-c3nonc3N)c2C(C)C)c1OCc1ccc(F)cc1	-20%	i	1%	21µM*	?	i
COc1cc(C2CC(=O)Oc3cc(C)c(Br)c(C)c32)cc(OC)c1OC (configuration not stated)	?	i	5.6µM*	?	0%	i
COc1cc(C(=O)Nc2nnc(CC(C)(C)C)s2)c([N+](=O)[O-])cc1OC	-19%	21µM*	-1%	-3%	12%	i
Clc1ccccc1COc1ccccc1-c1nnco1	11µM*	i	?	2%	-2%	i
CCCCC(=O)Nc1cccc(-c2nnc(-c3ccccc3)o2)c1	?	18µM*	?	-11%	-7%	i
O=C(c1nnsc1S(=O)c1ccc(Cl)cc1)N1CCOCC1 (configuration not stated)	1.1µM*	13µM*	3.5µM*	18%	3%	?
Cc1ccc(S(=O)(=O)c2cn(Cc3ccccc3F)c3cc4c(cc3c2=O)OCO4)cc1	.	i	.	.	.	i
NNc1nc(Nc2ccccc2)nc(N2CCCCC2)n1	5µM*	?	7.1µM*	-2%	22%	i
COc1ccc(CCNC(=O)c2cnc3sc(N4CCOCC4)nn3c2=O)cc1OC	.	i	.	.	.	i
O=C1NC(=S)/C(=C\c2ccc(-c3ccccc3Cl)o2)S1	?	i	?	6.5µM*	-49%	?
CCc1ccc(NC(=O)N(Cc2cccnc2)Cc2ccco2)cc1	11%	15µM*	-4%	1%	-5%	i
COCCNc1oc(-c2cccs2)nc1S(=O)(=O)c1ccc(C)cc1	0%	?	-10%	-1%	1%	i
Cc1nn2c3c(cnc2c1-c1ccc(F)cc1)C(=O)CC(c1ccccc1)C3 (configuration not stated)	.	i	.	.	.	i
Cc1ccc(Nc2nc(N)c([N+](=O)[O-])c(NCCO)n2)cc1C	-33%	?	7%	17%	0%	?
Cc1nn(-c2ccccc2)c(C)c1/C=N/NC(=O)c1cc(C(C)(C)C)[nH]n1	?	?	-2%	8%	-4%	i
Cc1ccccc1C(=O)n1nc(-c2ccco2)nc1NCc1ccc(Cl)cc1	.	i	.	.	.	i
Cc1ccc(Cn2c(C3CCCN3c3nc(C)cs3)nc3cc(C(F)(F)F)ccc32)cc1 (configuration not stated)	3.5µM*	?	?	15%	-1%	?
COc1ncc2nc(CCc3ccccc3)c(=O)n(Cc3cccs3)c2n1	1%	.	5%	.	.	.
CCCCCCCCCCCCCCCC(=O)OC[C@H](O)[C@H]1OC[C@@H](O)[C@@H]1O	-11%	.	-4%	2%	-1%	.

High-throughput results as filed in PubChem BioAssay.
